Reference: PubChem BioAssay AID687001 (Broad Institute, 2013)
Entries with a potency or affinity are not part of this list. Active and inactive are the calls of the source.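 The calls were made as follows: active = signal-lowering compounds whose fitted half-maximal concentration is at or below twice the top tested dose in every run; inconclusive = runs disagree, flat 30 to 70% inhibition, or poor curve fit; inactive = the rest.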

Molecular target: Protein S100-A4 (Homo sapiens) (UniProt P26447)
Assay: human S100A4 peptide interaction inhibition curves – biochemical, fluorescence polarization, cherry-picked hits, dose response (AID 687001)
Settings: FP, S100A4/TAMRA-myosin IIA peptide binding; series mostly up to 11 µM

Protein S100-A4 (Homo sapiens), sequence (P26447 whole entry, looked up): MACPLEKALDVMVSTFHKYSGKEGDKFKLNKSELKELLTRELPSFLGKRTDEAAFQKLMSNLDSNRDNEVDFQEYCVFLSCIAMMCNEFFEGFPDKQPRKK

outcome, inactive:
CCS(=O)(=O)c1nc(S(=O)(=O)c2ccc(C)cc2)c(NCCCN2CCCC2=O)s1
CC(=O)Nc1ccc(C=NNc2nnc(NN=Cc3ccc(NC(C)=O)cc3)c3ccccc23)cc1
CCCNC(=O)Nc1ccc2c(c1)C(=O)N(C)C[C@@H](OC)[C@@H](C)CN[C@@H](C)CO2
CC(C)NC(=O)N(C)C[C@@H]1Oc2ccc(NS(=O)(=O)c3ccccc3)cc2C(=O)N([C@H](C)CO)C[C@@H]1C
CN(C(=O)CCc1cn(C)c2ccccc12)c1ccc(Oc2cccnc2)cc1
CC(C)CC(=O)Nc1c2c(nn1-c1ccc(F)cc1)CS(=O)C2 (centres undefined)
CCC(=O)N1CC(=O)N2[C@H](CO)[C@H](c3ccc(C#CC4CCCC4)cc3)[C@H]2C1
O=C(Cn1cc(COc2ccc3ccc(=O)oc3c2)nn1)c1ccc(O)cc1
COc1ccc(-c2cc(C(=O)NC3CC3)c3ccccc3n2)cc1
Cc1ccc(NC(=O)CSc2ccc(-c3cccnc3)nn2)cc1
Cc1ccc(N(C)S(=O)(=O)c2cccc(C(=O)NCCCN3CCCC3=O)c2)cc1
O=C(NCCN1CCOCC1)c1ccc(/C=C2\Sc3ccccc3N(Cc3ccccc3F)C2=O)cc1
COc1cc(/C=C2\SC(=S)N(NC(=O)c3ccccc3OC)C2=O)ccc1O
C[C@H](NC(=O)C[C@@H]1CC[C@H](NC(=O)C2CCOCC2)[C@@H](CO)O1)c1ccccc1
O=C1O[C@@H](c2ccccc2)C[C@@H](O)C(=O)CCCCc2ccccc21
O=C(Nc1cccc(Cl)c1)N[C@H]1CC[C@H](CCNC(=O)C2CCCC2)O[C@H]1CO
CS(=O)(=O)Nc1cccc(C2=NN(C(=O)c3ccc(F)cc3)C(c3cccs3)C2)c1 (centres undefined)
Cc1noc(C)c1NC(=O)N[C@@H]1CC[C@H](CCNC(=O)C2CCOCC2)O[C@@H]1CO
COc1ccc(S(=O)(=O)N(C)C[C@H]2Oc3ncc(-c4ccncc4)cc3C(=O)N([C@@H](C)CO)C[C@H]2C)cc1
COCC(=O)N1C[C@H]2[C@@H](c3ccccc31)[C@@H](CO)N2C(=O)Nc1ccccc1F
O=C(NC1CCCC1)N1CCCCN2[C@@H](CO)[C@@H](c3ccc(-c4cccnc4)cc3)[C@@H]2C1
O=C(c1ccc(N2C(=O)CCC2=O)cc1)N1CCCSC1=Nc1ccccc1
Cc1ccc(C(=O)N2CCN(c3ccc4c(c3)C3CC4CCN3C(=O)OCc3ccccc3)CC2)cc1 (centres undefined)
O=C(O)[C@@H]1[C@@H](CO)[C@@H]2Cn3c(ccc(/C=C/c4ccccc4)c3=O)[C@@H]2N1C(=O)C1CCCC1
COc1ccc(NC(=O)N(C)C[C@@H]2Oc3ncc(C#CC(C)(C)O)cc3C(=O)N([C@H](C)CO)C[C@@H]2C)cc1
CC(=O)c1c(C)[nH]c(C(=O)OCc2csc(CC(=O)Nc3ccccc3C)n2)c1C
COc1ccc(Cl)cc1NC(=O)CN(C)C(=O)CCCc1c[nH]c2ccccc12
C[C@H]1CCCCO[C@H](CN(C)Cc2ccc(C(F)(F)F)cc2)[C@@H](C)CN([C@@H](C)CO)C(=O)c2cc(NC(=O)Nc3ccc4c(c3)OCO4)ccc2O1
CCOc1cc(S(=O)(=O)N2CCC(c3nc4ccccc4s3)CC2)c(OCC)cc1S(=O)(=O)N1CCCCC1
Clc1ccc(-c2nc(CSc3ccccn3)cs2)cc1
C[C@H]1CN([C@@H](C)CO)S(=O)(=O)c2ccc(C3=CCCCC3)cc2O[C@H]1CN(C)Cc1ccccc1
COc1ccccc1NC(=O)N[C@H]1C=C[C@H](CC(=O)N2CCC(Cc3ccccc3)CC2)O[C@@H]1CO
CC(C)[C@@H]1C=C(C(=O)O)O[C@H](OCCCCO)C1
O=C(CCN1CCCCC1)N[C@H]1CC[C@@H](CCNS(=O)(=O)c2ccc(Cl)cc2)O[C@H]1CO
COc1cccc(S(=O)(=O)N2CC[C@@H]3[C@@H](CO)Nc4ccc(C#Cc5ccccc5)cc4[C@@H]32)c1
CN(C)CCCNC(=O)C[C@@H]1CC[C@H]2[C@@H](COC[C@@H](O)CN2Cc2ccc(Cl)c(Cl)c2)O1
Cc1cccc2c(CC(=O)Nc3ccccc3)noc12
COc1ccc(CNC(=O)CN2C(=O)c3ccccc3C2=O)cc1
Cc1ccc(C2=N/C(=C\c3ccc(F)cc3)C(=O)N2)cc1
